From PubChem
A selection: hits, their analogues and other compounds. The true share with any hit is near 1.1%.
Rv3671c inh = Rv3671c serine protease inhibitors, primary screen, biochemical, fluorescence polarization, M. tuberculosis H37Rv; P9WHR9; inhibition, % at 5.96 µM; hit rate 0.048% among 320,000;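 also: extracellular domain of Rv3671c used as enzyme; 0% = enzyme with DMSO and 100% = no enzyme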
PriA SSB inh = inhibitors of Klebsiella pneumoniae PriA binding to SSB C-terminal tail, primary screen, biochemical, AlphaScreen. PriA–SSB C-terminal tail interaction (Klebsiella pneumoniae). inhibition, % at 33 µM. hit rate 0.6% among 430,000. AlphaScreen SSBct-PriA binding, biotinylated peptide; in the data active = inhibition mostly above about 37%, no sharp cut-off; inactive = mostly below about 20%;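 also: plate controls were negative control peptide for no effect and reference peptide for full effect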
RecA splice inh = Mtb RecA intein splicing inhibitors, primary screen, biochemical, fluorescence, HTS | cell-free RecA intein splicing | inhibition, % (test concentration not listed) | hit rate 0.75% among 290,000; in the data active = inhibition above about 30%;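 also: 0% = vehicle wells and 100% = reference inhibitor control wells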
UGM FP inh = M. tuberculosis UGM enzyme inhibitors, primary screen, biochemical, fluorescence polarization, single point | purified UGM, fluorescence polarization probe displacement | inhibition, % at 10 µM | AID 504406, 2011 | UDP-galactopyranose mutase (Mycobacterium tuberculosis (strain ATCC 25618 / H37Rv)), … | hit rate 0.06% among 320,000; in the data active = inhibition above about 10%, passing the limit was not always enough
Target sequence (P9WIQ1 whole entry, looked up): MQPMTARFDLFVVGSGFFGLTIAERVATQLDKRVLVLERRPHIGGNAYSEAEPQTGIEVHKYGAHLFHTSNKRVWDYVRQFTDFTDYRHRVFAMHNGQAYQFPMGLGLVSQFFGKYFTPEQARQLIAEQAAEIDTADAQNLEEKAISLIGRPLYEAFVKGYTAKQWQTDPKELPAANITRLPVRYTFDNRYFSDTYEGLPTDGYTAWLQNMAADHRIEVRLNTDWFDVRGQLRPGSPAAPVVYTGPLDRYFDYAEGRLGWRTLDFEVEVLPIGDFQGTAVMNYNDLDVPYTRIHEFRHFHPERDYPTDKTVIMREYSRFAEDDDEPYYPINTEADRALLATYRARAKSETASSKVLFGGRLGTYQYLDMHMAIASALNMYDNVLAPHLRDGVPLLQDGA
Mtb betalactam = beta-lactam sensitization of Mtb H37Rv, H37Rv; M. tuberculosis H37Rv growth with meropenem, percent inhibition; inhibition, % at 25 µM; hit rate 0.27% among 330,000; AID 434955, 2010; call rule not given here;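 also: growth measured after seven days incubation then overnight dye step; 0% = bacteria only wells and 100% = bacteria with antibiotic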
Rv3671c confirm = Rv3671c serine protease inhibitors, retest, confirmation, biochemical, fluorescence polarization, M. tuberculosis H37Rv; shares compounds with Rv3671c inh; inhibition, % at 5.96 µM; hit rate 40% among 140; AID 2761, 2010
* hit, by the source's call; i = inactive; ? = inconclusive; / = not tested or not shown; + = active, no number. Rule as the data show it, unless noted: active = inhibition above about 38%; inactive = the rest.

SMILES	Rv3671c inh	PriA SSB inh	RecA splice inh	UGM FP inh	Mtb betalactam	Rv3671c confirm
Cc1cccn2cc(-c3ccccc3NC(=O)C3CCOC3)nc12 (stereo unspecified)	/	-8	/	/	/	/
O=C(c1cc(-c2cccs2)[nH]n1)N1CCN(C(=O)c2cnn3ccccc23)CC1	/	-6	/	/	/	/
COc1ccc(N/C=C(\C(C)=O)c2ccc(OC)c(OC)c2)cc1OC	89*	-9	-4	3	1	-11
COc1ccc(-c2cc(C(=O)NN=C(C)c3cccnc3)c3cc(C)ccc3n2)cc1OC	/	-10	/	/	/	/
Cc1cc(C)c(-c2cc(NC(=O)COC(=O)c3ccc(NC(=O)CC#N)cc3)n(-c3ccccc3)n2)cc1C	42*	6	1	-1	5	-197
Cc1nn(-c2ccc(Br)cc2)c(=O)c2ccccc12	71*	-13	1	3	-7	-5
CNC(=O)CS(=O)(=O)C1CCN(C(=O)c2cc(OC)ccc2Br)CC1	/	-17	/	/	/	/
COC(=O)Cc1[nH]nc2c1C(c1cc(OC)c(OC)c(OC)c1)C(C#N)=C(N)O2 (stereo unspecified)	40*	-3	18	-2	1	-4
O=C(CSc1c(F)c(F)cc(F)c1F)Nc1ccc(C2SCCS2)cc1	164*	-6	1	1	3	-5
O=C(N/N=C/c1c(O)ccc2ccccc12)Nc1ccccc1	40*	/	-4	7	0	56*
CC(C)Nc1nc(NC(C)C)nc(N(C)C(N)=O)n1	6	-22	2	-2	0	/
O=C1c2ccccc2-c2onc3ccc(NCc4ccco4)c1c23	106*	78*	17	12*	22	81*
O=C(NN=Cc1ccc(Br)s1)Nc1ccccc1	/	0	/	/	/	/
CCNc1ccc2noc3c2c1C(=O)c1ccccc1-3	130*	40	-2	12*	46	126*
O=C(N/N=C/c1cccnc1)c1cccc(NC(=O)c2cccc(Br)c2)c1	61*	/	1	-1	-1	-125
CCCCNc1c2c3c(cccc3n(C)c1=O)C(=O)c1ccccc1-2	43*	-56	-83	28*	32	57*
Cc1ccc(-c2ccccc2NC(=O)CS(=O)CC(=O)Nc2ccc(C)c(Cl)c2)o1 (stereo unspecified)	78*	5	-2	-5	1	-7
O=C(Nc1nnc(-c2ccc(Br)s2)o1)c1cc(Cl)ccc1Cl	/	-20	/	/	/	/
CCn1c(CSc2nnc(-c3cccnc3)n2-c2ccccc2C)nc2cc(C(=O)O)ccc21	49*	/	/	1	0	64*
CC(=O)Oc1ccc2c(c1)Oc1cc(OC(C)=O)ccc1C21OC(=O)c2ccccc21	122*	3	/	?	5	123*
N#CCC(=O)Nc1ccc(C(=O)OCC(=O)Nc2ccccc2Sc2ccccc2)cc1	81*	5	25	-1	0	-78
COc1ccc(OC)c(-c2c3cc(O)c(=O)cc-3oc3cc(O)c(O)cc23)c1	63*	52	/	5	24	76*
Nc1cc(C(=O)O)c(N)c2c1C(=O)c1ccccc1C2=O	61*	74*	15	3	15	52*
O=C(CC(c1ccccc1)c1ccccc1)NCCC(O)C1CC1 (stereo unspecified)	/	4	/	/	/	/
O=[N+]([O-])c1c(Nc2ccccc2O)ccc2nonc12	-3	-3	0	-2	52	/
SMILES	Rv3671c inh	PriA SSB inh	RecA splice inh	UGM FP inh	Mtb betalactam	Rv3671c confirm
CC(C)=CC(=O)N1CCS[C@H](c2ccccc2C)CC1	/	-13	/	/	/	/
Cc1n[nH]c(=O)c2c(NC(=O)CSc3nc4ccccc4c(=O)n3CCCOC(C)C)oc(C)c12	92*	-4	1	0	-1	-2
O=C(N/N=C/c1cc(Br)ccc1O)c1ccncc1	41*	/	2	-4	100	9
CCN1C(=O)C(CC(=O)Nc2ccc(F)cc2)N(CCc2ccc(OC)cc2)C1=S (stereo unspecified)	51*	-15	9	0	3	-12
O=C1C(Cl)=C(NCc2ccco2)C(=O)c2ccccc21	/	12	/	/	/	/
Cn1c(=O)c(NCCO)c2c3c(cccc31)C(=O)c1ccccc1-2	122*	1	-276	98*	-1	132*
CSC[C@@H]1NC(=S)N(c2ccc(C)cc2)C1=O	91*	-6	1	1	23	83*
O=C1OCC2Cc3ccccc3CN12 (stereo unspecified)	/	-12	/	/	/	/
CC(=O)c1ccc(S(=O)(=O)Nc2cccc(-c3ccc4nncn4n3)c2)cc1	56*	0	-1	-1	-13	11
Cc1nnc(NC(=O)CSc2nnc(CNC(=O)c3ccccc3)n2-c2cccc(Cl)c2)s1	/	-2	/	/	/	/
Cn1c(=O)c(NCCc2ccccc2)c2c3c(cccc31)C(=O)c1ccccc1-2	+	-43	-95	44*	91	+
O=C1/C(=C/c2ccc(O)c([N+](=O)[O-])c2)SC(=S)N1Cc1ccccc1	-9	3	6	-1	6	/
COc1ccc(-c2nnc(SCC(=O)Nc3cccc(C)c3C)n2N)cc1OC	/	-14	/	/	/	/
CCN(CC)C(=O)C1c2ccccc2Oc2ccccc21	74*	2	-3	47*	-24	8
O=C(O)CNc1ncnc2nc[nH]c12	/	-10	/	/	/	/
N#C/C(=C\Nc1ccc(S(=O)(=O)Nc2nccs2)cc1)c1nc(-c2cccc([N+](=O)[O-])c2)cs1	/	10	/	/	/	/
NC(=S)NN=Cc1c2ccccc2cc2ccccc12	/	4	/	/	/	/
O=C(CCN1C(=O)S/C(=C\c2ccc(F)cc2)C1=O)Nc1ccc(C(=O)O)c(O)c1	-6	-6	8	0	94	/
CN(C)c1ccc(CN(CC2CCCO2)C(=O)c2cc3ccccc3o2)cc1 (stereo unspecified)	/	25	/	/	/	/
CCS(=O)(=O)C1=NN2C(=N)/C(=C\c3ccc(OC(=O)c4ccco4)c(OC)c3)C(=O)N=C2S1	2	-6	25	-7	4	/
Cn1c(=O)cc2c3c(c(N4CCCCC4)ccc31)C(=O)c1ccccc1-2	52*	2	-48	2	8	36
CCNc1c2c3c(cccc3n(C)c1=O)C(=O)c1ccccc1-2	60*	-8	-36	22*	89	53*
O=C(NN=Cc1ccccc1O)C(=O)Nc1ccccn1	/	-2	/	/	/	/
CC1=C(C(N)=O)C(c2cccs2)n2nc(-c3cccc(C)c3)nc2N1 (stereo unspecified)	43*	-1	-1	-1	5	52*
COc1cc(C=NN=C(N)N)ccc1OCc1ccc(Cl)cc1	/	6	/	/	/	/
CCc1ccc(-n2c3c(c(=S)[nH]c2=O)CCC3)cc1	/	-6	/	/	/	/
